The assay deals with T1, USP38, Q8NB14.
T1 chain: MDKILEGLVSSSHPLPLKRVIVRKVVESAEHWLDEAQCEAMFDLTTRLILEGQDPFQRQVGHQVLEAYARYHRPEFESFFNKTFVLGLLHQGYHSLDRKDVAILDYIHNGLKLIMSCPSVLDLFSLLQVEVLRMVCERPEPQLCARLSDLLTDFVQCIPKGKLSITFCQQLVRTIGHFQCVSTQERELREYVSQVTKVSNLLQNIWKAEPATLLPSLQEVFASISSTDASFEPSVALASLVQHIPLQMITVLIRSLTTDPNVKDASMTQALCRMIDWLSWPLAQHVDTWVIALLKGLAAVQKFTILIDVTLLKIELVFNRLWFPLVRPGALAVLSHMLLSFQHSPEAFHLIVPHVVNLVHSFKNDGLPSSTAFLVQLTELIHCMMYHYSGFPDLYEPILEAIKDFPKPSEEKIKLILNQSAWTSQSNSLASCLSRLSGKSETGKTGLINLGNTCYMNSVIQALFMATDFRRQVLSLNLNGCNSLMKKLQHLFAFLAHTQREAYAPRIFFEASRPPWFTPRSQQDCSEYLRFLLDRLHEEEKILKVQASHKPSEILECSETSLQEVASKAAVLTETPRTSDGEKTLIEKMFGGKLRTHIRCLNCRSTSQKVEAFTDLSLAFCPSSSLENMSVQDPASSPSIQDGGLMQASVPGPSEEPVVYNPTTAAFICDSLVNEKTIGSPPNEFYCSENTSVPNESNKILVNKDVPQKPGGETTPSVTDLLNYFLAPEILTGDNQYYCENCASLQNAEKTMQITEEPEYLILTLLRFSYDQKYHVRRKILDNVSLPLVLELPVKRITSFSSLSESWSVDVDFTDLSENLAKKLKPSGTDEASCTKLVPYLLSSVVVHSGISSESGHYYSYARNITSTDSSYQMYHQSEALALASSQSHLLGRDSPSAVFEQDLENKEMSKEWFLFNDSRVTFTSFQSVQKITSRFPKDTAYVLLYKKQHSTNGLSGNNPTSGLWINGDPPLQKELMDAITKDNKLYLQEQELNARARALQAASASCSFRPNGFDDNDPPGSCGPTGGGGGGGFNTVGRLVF
The experiment in a line: median log2 fold change of GCK-ALFA target abundance (FLAG IP / Myc IP barcode read proportion) (log2 ratio); each designed protein is fused to an ALFA-tag nanobody in HEK293 cells to bring the named protein to FLAG-tagged glucokinase (GCK); Myc marks an untargeted standard; higher = target protein stabilised (more abundant). The conditions noted are these: target protein: 3xFLAG-MCP-GCK-ALFA reporter; HEK293 landing pad (RPLP). Summed up:
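The readout is target abundance, the per-binder median log2 ratio of FLAG to Myc barcode read proportions. It came from HEK293 landing-pad cells carrying a recombined ALFA-nanobody-fused binder library, induced with 2 μg mL^−1 doxycycline and transfected with a plasmid for a FLAG-tagged target and a Myc-tagged standard. After 48 h, lysates were immunoprecipitated with anti-FLAG and anti-Myc, and circular RNA barcodes were reverse transcribed, amplified and sequenced. Each barcode needed a proportion of at least 10^−7 in both replicates and each binder at least 3 barcodes per replicate, a pseudocount of 10^−6 was added, and the replicates were pooled.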

B1: usp_38_diff_out_16_109_168 (protein)
chain: SADEEADRLLAEAAIANFRALAADAEAELKRLEARGASPAVLKAYADLAAKAKEAAATIEAALAKGENLRETTDAQWDAVGAAAARASELRRAEARERSA
For B1, the “median log2 fold change” value is 0.16.

B2: usp_38_diff_out_15_42_146 (protein)
chain: SQLEEELRLIVEAMEAERDRVVADVATLPEAKLKRLARRNLEGAKGEAERTGDPVAAEIAALYEEGLANPATLKAKMQEAVRLTYDRAIAEVRRRMEEEA
On to B2, for which the “median log2 fold change” value was -0.607.

B3: usp_38_diff_out_15_85_147 (protein)
chain: ALEELRRELEEAIREARRLLEEARKLLAEKTPEALKAAREALDRAAEHLGRAAELLRELRRAGADPAELARLQAELDELVDEYEKLALELFEKEIELQEA
For B3, the “median log2 fold change” value was found to be 0.0216.

B4: usp_38_diff_out_15_17_144 (protein)
chain: DPESEALYREALRANIASVFDEAAAIAAKRAARAEAEGNAELAAALRRLRDLLEHRDETPLADIAAAARELAALAEEAGDYRTAAIAGGVAAAAEELAEL
As to B4, the “median log2 fold change” value amounted to 0.158.

B5: usp_38_diff_out_15_91_161 (protein)
chain: LESKLQAAEGTADYAKEMKAEAEKLGLEEQAKKLQEVADAAKKLAELYKKLIKLEKEGAPKEEIEKVRKEAKKLEEELNKLISEAVPYMAEILLKKQEKE
As to B5, the “median log2 fold change” value was -0.0204.

B6: usp_38_diff_out_15_85_155 (protein)
chain: EAEELKREIEREIEEARRLLEEARALLADPAAPLAAIREVLDRAAEALGRAEALARELRRRFPEYREFVKKALEELDRLTDELERLAREAFEREADALAA
With B6, the “median log2 fold change” value amounted to 0.127.

B7: usp_38_diff_out_14_75_137 (protein)
chain: SRKEELRERLAEARARLDALVAEGRITGRLEVELRGILHIAEEAIEAGRLEEAERLLDIAERALDDPANARAIIRANEDFIVSTAKKLDLERIEEEEERR
Take B7: the “median log2 fold change” value came to 0.124.

B8: usp_38_diff_out_16_109_169 (protein)
chain: SADEEADRLLAEAAIANFRALAEEARARLARLKARGASPAVLAAHQALADTAEAAAAEIEAALAAGENLRETTDRQWDAVGAAAAAASAALRAEARARSA
Consider B8, for which the “median log2 fold change” value was -0.16.

B9: usp_38_diff_out_15_85_149 (protein)
chain: KIEELKKQLQAAIDEAEALLAEAEALLKKGTPEALEAARKALDAAAKAIGQADQLLRELRKAGADKEELEAYQKRLDALTDRYEALARELFEKEMELQEK
Turning to B9, the “median log2 fold change” value was found to be 0.113.

B10: usp_38_diff_out_15_114_142 (protein)
chain: SAEEEAEEELRELEIKAGKDVAEELLEELKELRKRGRLTPAREERLLLGLRGLAILAIELKNKELAELVLEALEEFAKISDPETRAEAEKLAAELKKAMA
Take B10: the “median log2 fold change” value was 0.0926.

B11: usp_38_diff_out_15_91_159 (protein)
chain: LESKLEAARGVAAWAEEMAARARELGLEEEAALFEEVAAAARELAELLEKIIKLKKEGADPKEIEAARKEAKAAEARLNELLSRAVPAAARVLLAEQERE
Turning to B11, the “median log2 fold change” value is -0.149.

B12: usp_38_diff_out_15_91_164 (protein)
chain: MSSKTIATKGTRDYLKDAAAEAKELGLEETAKALEEAAALADQLLDLLEQLEKAEKEGADQAEIDKLRKEAKELDAKLNEKISELVPGLAELEQKRIERE
Consider B12, for which the “median log2 fold change” value stood at 0.19.

B13: usp_38_diff_out_15_85_157 (protein)
chain: AAEALKAEIQAKIAEAKALLAEAKALLADPAAPLAEIEAVLDAAARALGQAQALARQLRREFPEQAAFVKAANAELDALTDELTALARAAFERRAEADLA
B13: the “median log2 fold change” value is 0.104.

B14: usp_38_diff_out_15_17_145 (protein)
chain: DEEARRLELEAERAAMDAVIADARATLTRLAAKAKAAGWAEVAAEYEAAIAALDAGDLEAAAEHLERAARLLWDKNPRDATIAGGLAYALRRKVELDRLE
For the molecule B14, the “median log2 fold change” value was -0.0496.

B15: usp_38_diff_out_15_85_151 (protein)
chain: SPEELKKKIEEKLEEARRLLEEARRLLADPNAPLEEIRKVLDEAARALGEAEHLARELRKLSPEYREEVEKYLKELDELVDELEALAREAFLREAEAQEA
Consider B15, for which the “median log2 fold change” value was 0.0262.

B16: usp_38_diff_out_14_75_138 (protein)
chain: SREEELRKRLEEAEARLAELVAQGKITGRKEVELRGILHIAREAIEAGRLEEAEKLLDIAEEALENPEKAKEIIDENEDFIVSTAKELALREIEEEEKRR
Take B16: the “median log2 fold change” value was 0.163.

B17: usp_38_diff_out_15_91_163 (protein)
chain: MSSRTIATEGTLKRLKEDAELARELGLEETAKKAEEAAKLAEELLKLLKEREKAIKAGAPKEEIEKLRKEAKKKEKELNEKLSELVPDWAELELKRIEKE
As for B17, the “median log2 fold change” value was determined as 0.082.

B18: usp_38_diff_out_15_114_141 (protein)
chain: SAEEEAAAELREREVAAGLAVARDLLAELEELARRGRLTPAREERLLLGLRGLARLAIELGDRELAEEVLRALDAFAAIASPELRAEAEALRAELEAAMA
As to B18, the “median log2 fold change” value was 0.234.

B19: usp_38_diff_out_16_109_165 (protein)
chain: SQDEEADRLLAEAAIANLKALAKEAKEELKKLKARGASPEVLAAYQKLADTAEAAAKAIEAALKAGKNLRETTDKQLDAVGAAAAAASALRRAEARERSA
B19: the “median log2 fold change” value amounted to 0.0224.

B20: usp_38_diff_out_15_91_160 (protein)
chain: LESKLQAAKGTADWAKEMREEAEELGLEEEAALLEEVRKLAEELAKLLEELIKLEKEGAPQEEIDKLRKEAKEKEKELNEAISKAVPAAARILLARQEKE
As to B20, the “median log2 fold change” value is 0.0652.

B21: usp_38_diff_out_16_109_170 (protein)
chain: SQDEEADRLLAEATIENLKALAEEAKERLKKLEAKGASAEVLKAYKDLAETAKKAAEEIKEALKKGENIRETTDKKWDEVGKAAAAASEARRAEARARSA
As for B21, the “median log2 fold change” value was 0.177.

B22: usp_38_diff_out_15_85_153 (protein)
chain: SPEEIKKEIEREIEEAERLIEEARRLLEDPEAPLEEVREVLDEAARHLGRAQHLARELRRLSPEYREFVKEAEKRLDELVDELEELAREAHLREAEELEA
On to B22, for which the “median log2 fold change” value is -0.141.

B23: usp_38_diff_out_15_114_140 (protein)
chain: SAEEEAAEELRQREIAAGRDVARDLLAELRELKKRGRLTPAREERLLLGLEGLARLAIELGDEELARLVLEALDAFAEISDPETQARARALRAELEAAMA
As to B23, the “median log2 fold change” value stood at 0.0749.

B24: usp_38_diff_out_15_85_156 (protein)
chain: EAEKLKEEIERKIKEAEKLLKEAKKLLADPKAPLEEIRKVLDKAAEALGEAEKLARELRRKFPEEREYVKEVLKRLDKLVDELEKLAREAFEREADALLA
On to B24, for which the “median log2 fold change” value was -0.0522.

B25: usp_38_diff_out_15_85_150 (protein)
chain: TPEELKAEIEREIEEAERLLERAEELLRDPEAPLEEIRRVLDEAAEALGRADHLARELRRLSPEYRAYVEEVLKRLDELVDRLEELAREAFLREADELEA
Turning to B25, the “median log2 fold change” value turned out to be 0.0224.

B26: usp_38_diff_out_15_91_162 (protein)
chain: LESKLQAARGTADYAREMQERAEELGLEEEAALLQKVRDAAEELAKLYEELIALQKAGADQAEIDKVRKEAKKLLEELNKLISEAVPAAARILLKEQERE
For B26, the “median log2 fold change” value was -0.243.

B27: usp_38_diff_out_15_85_154 (protein)
chain: EAEELKREIEEEIRRAEELLAEAEALLADPAAPLEEIEAVLDEAARALGRAEALARELRRRFPEYREYVKEVLERLDELTDRLLALETEAFERRAEEDLA
Regarding B27, the “median log2 fold change” value is -0.0616.

B28: usp_38_diff_out_16_109_167 (protein)
chain: SADEEAAKLLAEATIKELKALAKEAEERLKKLKAKGASEEVLAAEKKLADTAKKAAEEIEKALKKGENILETTNKKWDEVGAAAAEAAELRRAEARARSA
B28: the “median log2 fold change” value stood at 0.102.

B29: usp_38_diff_out_15_114_139 (protein)
chain: SEEEEAEEELRKLEIEQGKKVAEDLLAELERLAKEGRLTPAREERLLLGLKGLAKLAIELKDKELAELVLKALEAFAKISSPEHRKEAEKLAKELKEAMA
In the case of B29, the “median log2 fold change” value was found to be 0.292.

B30: usp_38_diff_out_16_109_166 (protein)
chain: SADEEADRLLAEAAIENFEKLAEEAKEELKKLKAKGASEEVLKAYEDLAKTAREAAEKIREALERGENLRETTREQWDKVGAKAAEASELRRAEARERSA
On to B30, for which the “median log2 fold change” value was 0.186.

B31: usp_38_diff_out_15_85_152 (protein)
chain: SPEEIKKEIKKEIEKAKELIKEAKKLLKDPNAKLEEIRKVLDEAAKALGKAEYLARELRKLSPEYREEVKEYLKELDELVDELEKLEREAFLRMAEEQEA
As to B31, the “median log2 fold change” value was 0.113.

B32: usp_38_diff_out_15_114_143 (protein)
chain: SEEEEAEEELRRLEIEEGLRVAEELLAELEELRKRGRLTPAREERLLLGLEGLAILAIELGDEELARRVLEALRALAEISSPETRARAEALAAELEAAMA
Regarding B32, the “median log2 fold change” value was -0.119.

The values above are taken from the supplement of paper PMC12632987.
